Only some compounds are listed: those with a hit (about 0.9% of all), similar ones and a draw of the others.
PriA SSB inh = inhibitors of Klebsiella pneumoniae PriA binding to SSB C-terminal tail; AlphaScreen SSBct-PriA binding, biotinylated peptide; inhibition, % at 33 µM; 430,000 tested, 0.6% active; in the data active = inhibition mostly above about 37%, no sharp cut-off; inactive = mostly below about 20%;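 also: plate controls were negative control peptide for no effect and reference peptide for full effect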
MazF activator = activators of E. coli MazEF toxin-antitoxin RNase. FAM/BHQ RNA-DNA oligo cleavage fluorescence, 5 h. activation, % at 20 µM. 350,000 tested, 0.32% active. AID 504720; in the data active = activation above about 50%
Target sequence (P0AE70 whole entry, looked up): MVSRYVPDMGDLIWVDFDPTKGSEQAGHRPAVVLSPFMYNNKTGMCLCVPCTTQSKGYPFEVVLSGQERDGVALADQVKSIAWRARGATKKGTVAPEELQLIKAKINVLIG
3CLpro inhibitor = SARS-CoV 3CLpro protease inhibition. P0C6X7. 290,000 tested, 0.14% active. AID 1706. inhibition, % at 6 µM. recombinant SARS-CoV 3CLpro, quenched FRET peptide cleavage; in the data active = inhibition above about 12%
Yp Topo-I inh = blocks Yersinia pestis topoisomerase I activity; activity, % at 10 µM; Y. pestis Topo-I cleavage product accumulation, plate reader; AID 504884; 360,000 tested, 0.064% active; in the data active = activity above about 50%, passing the limit was not always enough
Numbers without * were called inactive; ! = repeats disagree.

`Cc1ccc(NC(=O)C(=O)NCC2CCN(c3ccncc3)CC2)cc1N1CCCC1=O` gave PriA SSB inh -17.
`COc1ccc(C(=S)Nc2ccc(C)cc2)cc1` gave PriA SSB inh -2, MazF activator 5, 3CLpro inhibitor 1 and Yp Topo-I inh -7.
`CCCN1CCCc2cc(CCNC(=O)COc3ccc(OC)cc3)ccc21` gave PriA SSB inh 74*.
Screening Cc1ccc(C(CNC(=O)NC2CCCC2)OCCO)cc1 (configuration not stated) returned PriA SSB inh -15.
For COc1cccc(C(=O)N(CCCn2ccnc2)c2nc3ccc(C)cc3s2)c1OC the results were PriA SSB inh 41.
Screening Cc1ccc(C)c(NC(=O)C(=O)NC2CCCCC2)c1 returned PriA SSB inh -12.
Screening COc1ccc(C(NC(=O)CC(C)C)c2c(O)ccc3ccccc23)cc1 (configuration not stated) returned PriA SSB inh 8, MazF activator 2, 3CLpro inhibitor 7 and Yp Topo-I inh -1.
`CCCN1CCCc2cc(CCNS(=O)(=O)c3ccccc3Cl)ccc21` gave PriA SSB inh active!.
Cc1cccc(NC(=O)/C(=C\c2cccs2)NC(=O)c2ccccc2)c1 was read as PriA SSB inh 7, MazF activator 59*, 3CLpro inhibitor -3 and Yp Topo-I inh 1.
Screening COc1ccc(OC)c2sc(N(CCCn3ccnc3)C(=O)c3ccco3)nc12 returned PriA SSB inh 59*.
CCOc1ccc2c(c1)c1nc3ccccc3nc1n2C was read as PriA SSB inh -7, MazF activator 98*, 3CLpro inhibitor 2 and Yp Topo-I inh -1.
Screening N=c1c[n+](N2CCOCC2)[n-]o1 returned PriA SSB inh -30, MazF activator 353*, 3CLpro inhibitor -1 and Yp Topo-I inh 2.
For O=C(CSc1ncnc2c1nnn2-c1ccc(F)cc1)Nc1ccc([N+](=O)[O-])cc1 the results were PriA SSB inh 6.
C#CCOCCOCCOCCNc1nc(N2CCN(C(=O)C(Cc3cc4ccccc4[nH]3)n3cc(C(N)C(C)CC)nn3)CC2)nc(N2CCN(C(=O)C(Cc3cc4ccccc4[nH]3)n3cc(C(N)C(C)CC)nn3)CC2)n1 (configuration not stated) was read as PriA SSB inh 43*, MazF activator -79, 3CLpro inhibitor 5 and Yp Topo-I inh -7.
`Cc1ccc(C2(C)NC(=O)N(CC(=O)Nc3nc(-c4ccccn4)cs3)C2=O)cc1` (configuration not stated) gave PriA SSB inh 85*, MazF activator -5 and Yp Topo-I inh 3.
Screening O=C(Nc1nncs1)c1cc(Cl)ccn1 returned PriA SSB inh 124*.
Screening N#C/C(=C(/O)c1ccco1)c1nc2ccccc2s1 returned PriA SSB inh -4, MazF activator -9, 3CLpro inhibitor 0 and Yp Topo-I inh 2.
Screening O=C(NC(=S)Nc1ccccc1N1CCCC1)c1ccc([N+](=O)[O-])cc1 returned PriA SSB inh 70*, MazF activator 5, 3CLpro inhibitor 0 and Yp Topo-I inh 1.
Screening Cc1c(Cl)ccc2sc(N(CCCn3ccnc3)C(=O)COc3ccccc3)nc12 returned PriA SSB inh 43*.
Screening COc1cccc2sc(N(CCCN(C)C)C(=O)c3ccc(S(=O)(=O)N4CCCc5ccccc54)cc3)nc12 returned PriA SSB inh 20*!, MazF activator -48, 3CLpro inhibitor 1 and Yp Topo-I inh -6.
`c1ccc(-c2csc(Nc3ccccn3)n2)cc1` gave PriA SSB inh -6, MazF activator 2, 3CLpro inhibitor 7 and Yp Topo-I inh -4.
OCCOCc1ccc(O)c2ncccc12 was read as PriA SSB inh 140*.
Screening COCCCNC(=O)CSc1nc2cc(S(=O)(=O)N3CCCCC3)ccc2o1 returned PriA SSB inh 46*, MazF activator 7 and Yp Topo-I inh 0.
For O=C(CCC(=O)OCCc1ccccc1)Nc1ccc(S(=O)(=O)Nc2nccs2)cc1 the results were PriA SSB inh -3.
`O=c1oc2cc(S(=O)(=O)N3CCOCC3)ccc2n1Cc1ccc([N+](=O)[O-])cc1` gave PriA SSB inh 48*.
For O=C(CSc1ccc(-c2ccccn2)nn1)Nc1cccc(F)c1 the results were PriA SSB inh 55*, MazF activator -9, 3CLpro inhibitor 1 and Yp Topo-I inh -9.
For N#C/C(=C\c1ccccn1)c1nc2ccccc2s1 the results were PriA SSB inh -17, MazF activator 67*, 3CLpro inhibitor 2 and Yp Topo-I inh 11.
`CN1CCc2cc(C(C#N)N3CCOCC3)ccc21` (configuration not stated) gave PriA SSB inh 29.
N#Cc1nc(Cc2ccccc2)oc1N1CCC(Cc2ccccc2)CC1 was read as PriA SSB inh 50*, MazF activator -6, 3CLpro inhibitor 1 and Yp Topo-I inh 31.
Cc1cccn2cc(-c3cccc(N)c3)nc12 was read as PriA SSB inh 52*.
`CSc1ccc(C=NNc2ccc(S(=O)(=O)Nc3ccccc3C(=O)O)cc2[N+](=O)[O-])cc1` gave MazF activator -32 and Yp Topo-I inh 1.
`Cc1cc(C(=O)Nc2nc(-c3ccccn3)cs2)ccc1[N+](=O)[O-]` gave PriA SSB inh 47*, MazF activator 11, 3CLpro inhibitor 5 and Yp Topo-I inh 1.
`COc1ccccc1NC(=O)NCCc1ccc2c(c1)CCCN2C` gave PriA SSB inh 56*.
Screening c1ccc(-c2csc(Nc3ncccn3)n2)nc1 returned PriA SSB inh 70*.
`CCc1ccc(OC(=O)CN2C(=O)c3ccccc3C2=O)cc1` gave PriA SSB inh -9, MazF activator -3, 3CLpro inhibitor 7 and Yp Topo-I inh 10.
For OCCC1CN(Cc2cccn2-c2ccccn2)CCN1Cc1ccccc1 (configuration not stated) the results were PriA SSB inh -8, MazF activator 598*, 3CLpro inhibitor -5 and Yp Topo-I inh 2.
CCN(Cc1ccccc1)S(=O)(=O)c1ccc(C(=O)N(CCCN(C)C)c2nc3cc(C)cc(C)c3s2)cc1 was read as PriA SSB inh 43*, MazF activator 3 and Yp Topo-I inh 0.
Screening O=C(c1ccsc1)N(CCc1cccs1)Cc1ccoc1 returned PriA SSB inh 2.
`CO[C@@H](CNC(=O)C(=O)Nc1cccc(Cl)c1C)c1ccsc1` gave PriA SSB inh -3.
